Screening results as filed in PubChem BioAssay.
The list is not random: actives were taken first. Their share in the collection is about 1.7%.
FPR ligand – human FPR ligand, with FPRL1 counter-screen | inhibition, % (no concentration beside the values) | P21462 | FPR-expressing cells, fluorescent ligand binding, flow cytometry | AID 440 | hit rate 0.74% among 24,000
Target sequence (P21462 whole entry, looked up): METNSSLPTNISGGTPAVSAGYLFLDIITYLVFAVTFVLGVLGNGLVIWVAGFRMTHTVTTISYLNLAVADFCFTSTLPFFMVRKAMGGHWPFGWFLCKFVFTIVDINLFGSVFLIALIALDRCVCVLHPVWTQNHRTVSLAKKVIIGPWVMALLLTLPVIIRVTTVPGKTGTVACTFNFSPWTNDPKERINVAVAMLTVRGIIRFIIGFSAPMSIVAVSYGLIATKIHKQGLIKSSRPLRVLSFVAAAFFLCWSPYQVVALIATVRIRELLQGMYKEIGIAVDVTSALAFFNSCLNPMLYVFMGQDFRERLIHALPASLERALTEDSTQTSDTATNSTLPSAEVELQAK
Prostate diff – promotes differentiation of LNCaP prostate cells. hit rate 0.56% among 24,000. flow cytometry side scatter, 4 d. side scatter shift, % at 10 µM;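 active = side scatter shift above 30%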;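 note: androgen-responsive LNCaP prostate cancer cells in charcoal-stripped serum medium; higher shift means more granular cells and more differentiation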
FPRL1 ligand – human FPRL1 ligand, with FPR counter-screen | P25090 | FPRL1-expressing cells, fluorescent ligand binding inhibition, flow cytometry | inhibition, % (test concentration not listed) | hit rate 0.3% among 24,000 | AID 441
Hits are given with their value. Cut-off read from the data, not from the text of the source, unless noted: active = inhibition above about 30%; inconclusive = no clear call, values can overlap the other calls; inactive = below that.

For CCOC(=O)c1cnn(-c2cc(C)c3cc(C)cc(C)c3n2)c1N the results were FPR ligand inactive, Prostate diff 32 and FPRL1 ligand inactive.
Screening O=C(NCc1cccnc1)C1c2ccccc2C(=O)N1C1CCCCCCC1 (stereo unspecified) returned FPR ligand 47.6, Prostate diff inactive and FPRL1 ligand inactive.
Screening Cc1ccc(C2/C(=C(/O)c3ccc(Br)cc3)C(=O)C(=O)N2Cc2ccco2)o1 (stereo unspecified) returned FPR ligand 31 and FPRL1 ligand inactive.
`O=C1C(C23CC4CC(CC(C4)C2)C3)C(=O)N(c2ccccc2)N1c1ccccc1` gave FPR ligand 73.1 and FPRL1 ligand inactive.
For CCCc1cc(=O)n2[nH]c(C)cc2n1 the results were FPR ligand inactive, Prostate diff inactive and FPRL1 ligand inactive.
For COc1ccccc1C1/C(=C(/O)c2ccccc2)C(=O)C(=O)N1CC(C)C (stereo unspecified) the results were FPR ligand 63, Prostate diff inactive and FPRL1 ligand inactive.
O=C(C1=C(O)C(=O)N(CCOCCO)C1c1cccs1)c1cccs1 (stereo unspecified) was read as FPR ligand 70.6 and FPRL1 ligand inactive.
Screening O=C(Nc1nonc1NC(=O)C1CCCCC1)C1CCCCC1 returned FPR ligand inactive, Prostate diff inactive and FPRL1 ligand inactive.
For COCCCN1C(=O)C(=O)/C(=C(/O)c2ccc(C)cc2)C1c1ccccc1 (stereo unspecified) the results were FPR ligand inactive and FPRL1 ligand inactive.
Screening CCOc1ccc(-n2c(=S)sc3c(=O)[nH]c(SCC(=O)NCc4ccco4)nc32)cc1 returned FPR ligand inactive, Prostate diff inactive and FPRL1 ligand inactive.
Screening CCOC(=O)N1CCC(NC(=O)c2csc3c2CCCC3)CC1 returned FPR ligand inactive, Prostate diff inactive and FPRL1 ligand inactive.
Screening CC1CC(C)CN(CCCNC(=O)c2ccc3c(c2)NC(=O)C(N2CCCCC2)S3)C1 (stereo unspecified) returned FPR ligand inactive, Prostate diff inactive and FPRL1 ligand inactive.
`COc1cccc(/C(O)=C2/C(=O)C(=O)N(Cc3ccco3)C2c2ccncc2)c1` (stereo unspecified) gave FPR ligand inactive and FPRL1 ligand inactive.
For c1ccc(CNc2ccc3c(c2)ncn3C2CCCCC2)nc1 the results were FPR ligand inactive, Prostate diff inactive and FPRL1 ligand inactive.
COc1ccccc1C1/C(=C(/O)c2ccc(C)cc2)C(=O)C(=O)N1CC(C)O (stereo unspecified) was read as FPR ligand inactive and FPRL1 ligand inactive.
`CCOc1cccc(/C(O)=C2/C(=O)C(=O)N(Cc3ccco3)C2c2ccncc2)c1` (stereo unspecified) gave FPR ligand 48 and FPRL1 ligand inactive.
For COc1ccc(OC)c(N2Cc3cc(C)c(C)cc3C2)c1 the results were FPR ligand inactive, Prostate diff inactive and FPRL1 ligand inactive.
Screening CC(C)N1CCC2(CC1)N=C(c1ccc3c(c1)OCO3)CC(c1cc(Cl)ccc1O)N2 (stereo unspecified) returned FPR ligand inactive, Prostate diff 34 and FPRL1 ligand inactive.
COc1ccc(-c2nc(C#N)c(NCCCN3CCOCC3)o2)cc1 was read as FPR ligand inactive, Prostate diff inactive and FPRL1 ligand inactive.
O=C(NC1CCCCCC1)C1c2ccccc2C(=O)N1Cc1cccnc1 (stereo unspecified) was read as FPR ligand inactive, Prostate diff inactive and FPRL1 ligand inactive.
COc1ccc(NC(=O)CSc2nc3c(c(=O)[nH]2)CCC3)cc1OC was read as FPR ligand inactive, Prostate diff inactive and FPRL1 ligand inactive.
`COc1cc(C2/C(=C(\O)c3ccc4c(c3)CC(C)O4)C(=O)C(=O)N2CCCn2ccnc2)ccc1O` (stereo unspecified) gave FPR ligand 44 and FPRL1 ligand 33.
Screening O=C(N1CCN(Cc2ccccc2)CC1)C12CC3CC(CC(C3)C1)C2 returned FPR ligand inactive, Prostate diff inactive and FPRL1 ligand inactive.
CCC(C)NC(=O)Cn1cnc2sc(C)cc2c1=O (stereo unspecified) was read as FPR ligand inactive, Prostate diff inactive and FPRL1 ligand inactive.
For O=C(c1ccc(Cl)cc1)N(Cc1cccs1)C1CCS(=O)(=O)C1 (stereo unspecified) the results were FPR ligand inactive, Prostate diff inactive and FPRL1 ligand 46.
For COCCn1c(=O)[nH]c2cc(C(=O)NCCN3CCN(c4ccc(OC)cc4)CC3)ccc2c1=O the results were FPR ligand inactive, Prostate diff inactive and FPRL1 ligand inactive.
O=C(NC1CCCC1)C1c2ccccc2C(=O)N1C1CCCCC1 (stereo unspecified) was read as FPR ligand inactive, Prostate diff inactive and FPRL1 ligand inactive.
For Cc1nc(C)c(C(=O)C2=C(O)C(=O)N(CCN3CCOCC3)C2c2cccs2)s1 (stereo unspecified) the results were FPR ligand inactive and FPRL1 ligand inactive.
For COc1ccc(C2/C(=C(/O)c3ccccc3)C(=O)C(=O)N2CCO)cc1 (stereo unspecified) the results were FPR ligand inactive and FPRL1 ligand inactive.
CCOC(=O)C1CSC(CC(=O)Nc2ccc(Cl)cc2)C(=O)N1 (stereo unspecified) was read as FPR ligand inactive, Prostate diff inactive and FPRL1 ligand inactive.
For O=C(CCCNS(=O)(=O)c1cccc2nsnc12)NC1CCCCC1 the results were FPR ligand inactive, Prostate diff inactive and FPRL1 ligand inactive.
`Cc1ccc(/C(O)=C2\C(=O)C(=O)N(CC(C)O)C2c2ccc(N(C)C)cc2)cc1` (stereo unspecified) gave FPR ligand 36 and FPRL1 ligand inactive.
CN(C(=O)COC(=O)C1CCN(S(=O)(=O)c2cccs2)CC1)C1CCS(=O)(=O)C1 (stereo unspecified) was read as FPR ligand inactive, Prostate diff inactive and FPRL1 ligand inactive.
Screening CC(=O)Nc1ccc(S(=O)(=O)NCc2csc(C)n2)cc1 returned FPR ligand inactive, Prostate diff inactive and FPRL1 ligand inactive.
CCCCC(NC(C)=O)c1nc2ccccc2n1CCCC (stereo unspecified) was read as FPR ligand inactive, Prostate diff inactive and FPRL1 ligand inactive.
For CCn1c(N)c(C(=O)NCC2CCCO2)sc1=S (stereo unspecified) the results were FPR ligand inactive, Prostate diff inactive and FPRL1 ligand inactive.
COc1ccc2c(c1OC)C(=O)OC2Nn1cncn1 (stereo unspecified) was read as FPR ligand inactive, Prostate diff inactive and FPRL1 ligand inactive.
O=C(NCc1cccnc1)C1c2ccccc2C(=O)N1C1CCCCCC1 (stereo unspecified) was read as FPR ligand 62.5, Prostate diff inactive and FPRL1 ligand inactive.
Cc1[nH]n2c(=O)cc(C(C)C)nc2c1-c1ccccc1 was read as FPR ligand inactive and FPRL1 ligand inactive.
Cc1nc2nc(C)c(CCC(=O)NCc3ccc4c(c3)OCO4)c(C)n2n1 was read as FPR ligand inactive, Prostate diff inactive and FPRL1 ligand inactive.
CCCc1cc(=O)n2[nH]c(C)c(-c3ccccc3)c2n1 was read as FPR ligand 35 and FPRL1 ligand inactive.
